Consider one compound from ChEMBL document CHEMBL2218924, “A broad activity screen in support of a chemogenomic map for kinase signalling research and drug discovery” (Biochem J, 2013).

Test [1] has as its target T1, Serine/threonine-protein kinase TBK1 (Homo sapiens) (UniProt Q9UHD2).
T1 sequence (whole entry): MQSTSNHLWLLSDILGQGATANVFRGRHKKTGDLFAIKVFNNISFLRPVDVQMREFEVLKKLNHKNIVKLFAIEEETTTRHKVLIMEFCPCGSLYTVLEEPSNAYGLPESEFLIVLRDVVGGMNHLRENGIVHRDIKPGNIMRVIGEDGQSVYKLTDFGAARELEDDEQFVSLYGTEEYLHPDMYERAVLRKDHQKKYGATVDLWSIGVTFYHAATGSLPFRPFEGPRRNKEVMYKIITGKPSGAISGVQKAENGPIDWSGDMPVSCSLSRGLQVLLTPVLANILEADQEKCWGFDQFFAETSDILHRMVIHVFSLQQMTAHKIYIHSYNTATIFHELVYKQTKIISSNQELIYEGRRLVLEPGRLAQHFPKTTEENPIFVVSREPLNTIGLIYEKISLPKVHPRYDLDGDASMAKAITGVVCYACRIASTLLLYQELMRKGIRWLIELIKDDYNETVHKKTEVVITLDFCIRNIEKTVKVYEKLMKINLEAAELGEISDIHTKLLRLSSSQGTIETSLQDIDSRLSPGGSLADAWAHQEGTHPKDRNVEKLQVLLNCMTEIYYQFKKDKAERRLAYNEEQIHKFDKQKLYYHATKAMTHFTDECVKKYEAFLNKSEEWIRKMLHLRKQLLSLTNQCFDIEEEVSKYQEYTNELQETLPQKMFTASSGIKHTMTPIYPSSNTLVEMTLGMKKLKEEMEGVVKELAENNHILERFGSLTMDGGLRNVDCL
The following applies: at 10 µM.

Test [2] addresses T2, TGF-beta receptor type-1 (Homo sapiens) (UniProt P36897).
T2 sequence (whole entry): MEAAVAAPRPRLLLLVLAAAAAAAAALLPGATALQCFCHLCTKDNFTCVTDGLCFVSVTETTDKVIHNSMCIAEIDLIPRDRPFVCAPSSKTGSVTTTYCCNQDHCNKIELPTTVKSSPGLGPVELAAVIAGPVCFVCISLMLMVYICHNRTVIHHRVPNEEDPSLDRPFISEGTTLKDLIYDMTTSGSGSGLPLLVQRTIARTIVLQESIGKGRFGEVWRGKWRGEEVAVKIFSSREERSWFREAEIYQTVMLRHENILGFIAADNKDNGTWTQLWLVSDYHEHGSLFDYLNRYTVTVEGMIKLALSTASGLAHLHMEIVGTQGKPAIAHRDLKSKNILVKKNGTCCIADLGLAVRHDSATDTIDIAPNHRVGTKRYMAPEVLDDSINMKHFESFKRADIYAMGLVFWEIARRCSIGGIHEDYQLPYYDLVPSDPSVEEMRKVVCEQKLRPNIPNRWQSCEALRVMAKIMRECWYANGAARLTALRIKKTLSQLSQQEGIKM
Particulars: at 1 µM.

Test [3] addresses T2, TGF-beta receptor type-1 (Homo sapiens). Particulars: at 10 µM.
Test [4] concerns the target Insulin-like growth factor 1 receptor (Homo sapiens) (UniProt P08069). Particulars: at 1 µM.
Test [5] has the same target. The following applies: at 10 µM.
For test [6], the target named is T3, Inhibitor of nuclear factor kappa-B kinase subunit alpha (Homo sapiens) (UniProt O15111).
T3 sequence (whole entry): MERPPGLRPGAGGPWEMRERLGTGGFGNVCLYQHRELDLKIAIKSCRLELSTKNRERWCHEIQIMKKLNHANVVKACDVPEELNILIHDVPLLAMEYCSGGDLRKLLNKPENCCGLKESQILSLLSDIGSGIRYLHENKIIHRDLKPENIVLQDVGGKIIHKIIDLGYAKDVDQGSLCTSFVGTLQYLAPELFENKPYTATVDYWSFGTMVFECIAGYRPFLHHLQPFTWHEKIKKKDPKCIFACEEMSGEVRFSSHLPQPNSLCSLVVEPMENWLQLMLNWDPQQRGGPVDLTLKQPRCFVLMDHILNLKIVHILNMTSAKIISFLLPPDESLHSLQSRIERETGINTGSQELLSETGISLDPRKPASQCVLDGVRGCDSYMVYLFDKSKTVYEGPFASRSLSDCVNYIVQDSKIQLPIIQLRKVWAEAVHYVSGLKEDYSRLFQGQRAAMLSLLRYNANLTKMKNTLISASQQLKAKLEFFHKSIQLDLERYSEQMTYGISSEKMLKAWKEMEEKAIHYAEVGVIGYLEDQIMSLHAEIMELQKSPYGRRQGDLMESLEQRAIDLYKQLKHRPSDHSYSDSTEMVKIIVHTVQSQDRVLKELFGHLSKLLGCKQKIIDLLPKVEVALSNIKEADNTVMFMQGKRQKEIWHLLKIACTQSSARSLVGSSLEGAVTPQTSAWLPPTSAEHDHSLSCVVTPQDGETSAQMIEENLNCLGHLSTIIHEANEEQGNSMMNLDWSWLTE
The following applies: at 1 µM.

The target of test [7] is T3, Inhibitor of nuclear factor kappa-B kinase subunit alpha (Homo sapiens). Particulars: at 10 µM.
Test [8] addresses T4, Inhibitor of nuclear factor kappa-B kinase subunit beta (Homo sapiens) (UniProt O14920).
T4 sequence (whole entry): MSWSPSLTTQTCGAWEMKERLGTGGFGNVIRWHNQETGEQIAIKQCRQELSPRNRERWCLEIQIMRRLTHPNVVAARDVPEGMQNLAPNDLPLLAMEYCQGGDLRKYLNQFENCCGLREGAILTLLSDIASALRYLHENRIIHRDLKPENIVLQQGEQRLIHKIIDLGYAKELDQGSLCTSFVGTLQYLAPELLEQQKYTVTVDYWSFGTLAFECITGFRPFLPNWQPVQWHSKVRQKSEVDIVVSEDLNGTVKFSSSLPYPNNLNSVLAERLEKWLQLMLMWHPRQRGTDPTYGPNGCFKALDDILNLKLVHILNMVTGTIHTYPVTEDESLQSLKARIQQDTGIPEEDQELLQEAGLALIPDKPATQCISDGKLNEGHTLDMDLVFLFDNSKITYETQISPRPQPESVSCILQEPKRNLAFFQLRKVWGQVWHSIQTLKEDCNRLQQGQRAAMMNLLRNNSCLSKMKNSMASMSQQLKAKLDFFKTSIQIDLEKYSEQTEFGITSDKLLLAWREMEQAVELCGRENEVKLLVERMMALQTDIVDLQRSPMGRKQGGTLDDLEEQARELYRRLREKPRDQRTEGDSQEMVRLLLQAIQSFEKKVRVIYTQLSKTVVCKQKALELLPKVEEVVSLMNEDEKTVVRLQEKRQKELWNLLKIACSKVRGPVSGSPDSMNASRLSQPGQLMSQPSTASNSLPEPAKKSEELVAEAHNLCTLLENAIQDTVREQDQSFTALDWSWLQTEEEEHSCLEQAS
The following applies: at 1 µM.

Test [9] addresses T4, Inhibitor of nuclear factor kappa-B kinase subunit beta (Homo sapiens). Particulars: at 10 µM.
In test [10] the target is Insulin receptor (Homo sapiens) (UniProt P06213). The following applies: at 1 µM.
Insulin receptor (Homo sapiens), sequence (P06213 28-758 limits assumed): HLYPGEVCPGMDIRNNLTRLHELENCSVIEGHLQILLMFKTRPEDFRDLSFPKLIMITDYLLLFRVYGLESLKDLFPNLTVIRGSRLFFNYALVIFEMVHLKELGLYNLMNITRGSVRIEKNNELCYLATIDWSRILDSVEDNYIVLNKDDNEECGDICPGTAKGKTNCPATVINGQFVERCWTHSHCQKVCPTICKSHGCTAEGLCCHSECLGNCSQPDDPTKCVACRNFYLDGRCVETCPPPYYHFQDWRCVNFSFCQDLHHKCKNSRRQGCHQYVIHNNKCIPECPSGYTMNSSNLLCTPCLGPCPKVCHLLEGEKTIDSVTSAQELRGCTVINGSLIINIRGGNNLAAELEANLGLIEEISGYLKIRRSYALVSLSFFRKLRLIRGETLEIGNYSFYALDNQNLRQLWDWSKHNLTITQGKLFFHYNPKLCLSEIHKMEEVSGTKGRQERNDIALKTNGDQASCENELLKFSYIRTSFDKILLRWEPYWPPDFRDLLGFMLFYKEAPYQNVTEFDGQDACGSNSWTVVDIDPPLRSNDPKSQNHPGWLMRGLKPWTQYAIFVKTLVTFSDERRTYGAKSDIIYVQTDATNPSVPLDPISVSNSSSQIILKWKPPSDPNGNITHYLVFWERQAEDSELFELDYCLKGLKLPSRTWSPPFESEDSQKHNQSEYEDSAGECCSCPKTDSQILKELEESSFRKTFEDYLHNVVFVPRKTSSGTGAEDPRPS
Insulin receptor (Homo sapiens), sequence (P06213 763-1382 limits assumed): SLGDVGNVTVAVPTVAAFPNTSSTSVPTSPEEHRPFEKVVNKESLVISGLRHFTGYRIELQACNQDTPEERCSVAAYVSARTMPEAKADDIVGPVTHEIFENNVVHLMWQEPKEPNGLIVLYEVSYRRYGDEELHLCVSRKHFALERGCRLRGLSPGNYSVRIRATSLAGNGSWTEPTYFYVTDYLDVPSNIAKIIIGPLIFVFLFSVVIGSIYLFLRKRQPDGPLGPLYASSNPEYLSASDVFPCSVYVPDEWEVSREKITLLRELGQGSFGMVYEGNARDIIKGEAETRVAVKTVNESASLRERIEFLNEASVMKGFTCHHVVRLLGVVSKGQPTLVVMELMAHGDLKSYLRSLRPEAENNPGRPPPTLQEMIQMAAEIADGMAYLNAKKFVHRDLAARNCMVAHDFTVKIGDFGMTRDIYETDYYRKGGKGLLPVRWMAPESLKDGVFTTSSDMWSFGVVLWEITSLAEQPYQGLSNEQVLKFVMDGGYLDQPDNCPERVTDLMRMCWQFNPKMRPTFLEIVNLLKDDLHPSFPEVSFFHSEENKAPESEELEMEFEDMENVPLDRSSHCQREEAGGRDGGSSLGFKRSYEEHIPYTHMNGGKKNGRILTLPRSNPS

Insulin-like growth factor 1 receptor (Homo sapiens), sequence (P08069 31-736 limits assumed): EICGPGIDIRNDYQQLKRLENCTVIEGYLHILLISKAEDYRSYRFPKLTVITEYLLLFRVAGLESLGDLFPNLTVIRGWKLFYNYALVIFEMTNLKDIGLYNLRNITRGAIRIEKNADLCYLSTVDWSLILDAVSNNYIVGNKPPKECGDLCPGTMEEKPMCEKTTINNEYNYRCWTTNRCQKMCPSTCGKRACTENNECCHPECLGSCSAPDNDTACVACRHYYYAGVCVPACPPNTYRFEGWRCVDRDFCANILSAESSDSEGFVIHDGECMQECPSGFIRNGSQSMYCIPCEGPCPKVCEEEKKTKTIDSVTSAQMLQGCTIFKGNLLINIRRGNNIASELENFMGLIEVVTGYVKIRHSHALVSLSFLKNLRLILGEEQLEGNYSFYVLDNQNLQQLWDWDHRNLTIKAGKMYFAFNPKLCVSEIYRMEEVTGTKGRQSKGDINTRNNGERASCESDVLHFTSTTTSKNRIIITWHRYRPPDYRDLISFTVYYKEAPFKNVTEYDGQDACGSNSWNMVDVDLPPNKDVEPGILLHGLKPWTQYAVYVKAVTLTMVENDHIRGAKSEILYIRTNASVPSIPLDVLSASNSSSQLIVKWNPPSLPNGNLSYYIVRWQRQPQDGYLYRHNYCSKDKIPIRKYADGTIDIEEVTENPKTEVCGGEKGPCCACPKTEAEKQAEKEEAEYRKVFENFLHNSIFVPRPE
Insulin-like growth factor 1 receptor (Homo sapiens), sequence (P08069 741-1367 limits assumed): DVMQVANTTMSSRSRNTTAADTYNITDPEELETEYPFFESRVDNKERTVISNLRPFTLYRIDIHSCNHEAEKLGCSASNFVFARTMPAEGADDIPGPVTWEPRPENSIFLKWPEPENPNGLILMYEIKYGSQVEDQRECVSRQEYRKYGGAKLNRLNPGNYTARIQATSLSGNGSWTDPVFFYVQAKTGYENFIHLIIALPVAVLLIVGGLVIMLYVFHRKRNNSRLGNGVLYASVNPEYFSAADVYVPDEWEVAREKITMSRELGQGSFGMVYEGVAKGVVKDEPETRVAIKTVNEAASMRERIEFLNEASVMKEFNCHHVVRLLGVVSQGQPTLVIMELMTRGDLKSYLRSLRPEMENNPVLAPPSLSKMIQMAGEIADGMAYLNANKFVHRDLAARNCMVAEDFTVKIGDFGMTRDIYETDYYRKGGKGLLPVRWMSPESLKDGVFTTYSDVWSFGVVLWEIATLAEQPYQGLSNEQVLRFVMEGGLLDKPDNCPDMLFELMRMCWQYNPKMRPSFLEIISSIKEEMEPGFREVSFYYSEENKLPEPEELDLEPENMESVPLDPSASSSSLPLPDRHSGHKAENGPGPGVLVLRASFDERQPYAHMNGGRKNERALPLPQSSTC

Regarding `Oc1n[nH]c2nnc(-c3c(-c4ccccc4)nn4ccccc34)cc12`, the residual activity (as a rule, the signal under treatment as a percentage of the control signal) in [1] worked out at 60%; in test [2] it was 84%; in [3], 74%; in test [4], 84%; in test [5], 91%; in test [6] it was 102%. In addition, the residual activity was found to be 92% in [7], 97% in test [8], 93% in [9] and 47% in test [10].
